D1 antag: human D1 dopamine receptor antagonism | P21728 | HEK293 TREx D1 cells, calcium flux, dopamine EC80; active compounds read low | activity change, negative = inhibition, % at 10 µM | actives 3.2% (n = 360,000); in the data active = activity change below about -30%; also: % is scaled to controls: 0 for no effect and ±100 for the full control effect
Target sequence (P21728 whole entry, looked up): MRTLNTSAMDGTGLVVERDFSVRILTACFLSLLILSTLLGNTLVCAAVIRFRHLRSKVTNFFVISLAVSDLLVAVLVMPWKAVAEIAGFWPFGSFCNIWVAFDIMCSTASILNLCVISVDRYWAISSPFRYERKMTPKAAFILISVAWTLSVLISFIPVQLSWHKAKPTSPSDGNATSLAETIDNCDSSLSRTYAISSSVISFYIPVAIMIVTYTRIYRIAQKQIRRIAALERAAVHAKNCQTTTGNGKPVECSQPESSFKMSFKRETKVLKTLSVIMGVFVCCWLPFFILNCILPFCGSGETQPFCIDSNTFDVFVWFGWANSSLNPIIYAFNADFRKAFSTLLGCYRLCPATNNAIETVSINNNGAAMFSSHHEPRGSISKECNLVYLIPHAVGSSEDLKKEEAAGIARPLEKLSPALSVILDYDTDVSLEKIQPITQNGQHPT
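After overnight tetracycline induction at 30 C, force-coupled D1 HEK293 cells took up a no-wash calcium dye at room temperature. Compounds were added and monitored 180 s, and the response to EC80 dopamine was then recorded.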
D1 potentiator: potentiators of human D1 dopamine receptor; HEK293 TREx D1 cells, calcium flux, dopamine EC20 potentiation; potentiation, % at 10 µM; actives 0.036% (n = 360,000); AID 504651; in the data active = potentiation above about 30%; also: 0% is about no effect
D1 ag: agonists of human D1 dopamine receptor | P21728 | HEK293 T-REx D1 cells, calcium flux, agonist mode | activation, % at 2 µM | actives 1% (n = 360,000); also: 0% is about no effect
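Tetracycline-induced HEK293 TREx D1 cells, force-coupled to calcium signalling, were dye-loaded with a no-wash calcium kit. Compound was pin-added after a 10 s baseline. Fluorescence was read kinetically at 1 cycle/s for 180 s, with calcium rises flagged as agonism.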
TRHR agonist-1: agonists of human TRH receptor; P34981; TRHR cells, calcium flux fluo-8, FDSS agonist mode; activation, % at 2 µM; actives 0.18% (n = 360,000); AID 493084; also: 0% is about no effect
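TRHR-expressing cells, plated overnight in medium with 10% serum, were loaded with fluo-8 calcium dye at room temperature. After a 10 s baseline, library compound was pin-added and calcium release was recorded kinetically (ex 480/em 530) as agonist response.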
TRHR enhancer-1: TRH receptor (human) allosteric enhancement | P34981 | TRHR cells, fluo-8 calcium fluorescence, EC20 TRH enhancement | enhancement, % at 2 µM | actives 0.66% (n = 360,000) | AID 493056; in the data active = enhancement above about 30%; also: 0% is about no effect
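TRHR-expressing cells loaded with fluo-8 calcium dye were read kinetically (ex 480/em 530) during compound addition, then stimulated with an EC20 of TRH (10 nM final). Enhancement of the Gq-mediated intracellular calcium response was scored.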
TRHR enhancer-2: confirmation of human TRH receptor allosteric enhancers. TRH receptor cell assay, enhancer confirmation qHTS. activity change, negative = inhibition, % at 46.1 µM. shares compounds with TRHR enhancer-1. 970 tested, under 10 active; active = well fitted curve in the direction sought with a large enough effect; inconclusive = small, poorly fitted or top-dose-only effect, or another doubt; inactive = no such curve, though single readings can be large; an effect the other way counts as inactive or inconclusive;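 also: compound effect scored on response to added TRH at EC20 of 10 nM; 0% is about no effect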
TRHR agonist-2: human TRH receptor agonism confirmation. AID 493078. actives 8% (n = 970). shares compounds with TRHR enhancer-1. TRHR-expressing cells, agonist activation read-out. Potency, µM (highest dose often 46.1 µM), for inactives: at the highest dose activation, most hits filed as activators; active = well fitted curve in the direction sought with a large enough effect; inconclusive = small, poorly fitted or top-dose-only effect, or another doubt; inactive = no such curve, though single readings can be large; an effect the other way counts as inactive or inconclusive; also: potency is read from the fitted curve at half-maximal effect; 0% is about no effect; nearly all actives have a fitted effect of over 75% in size
* hit, by the source's call; ? = inconclusive; nt = no result given. This is a sample that favours compounds with a hit; in the whole collection about 4.6% have one here. Rule as the data show it, unless noted: active = activation above about 30%; inactive = the rest.

SMILES | D1 antag | D1 potentiator | D1 ag | TRHR agonist-1 | TRHR enhancer-1 | TRHR enhancer-2 | TRHR agonist-2
CCNc1nc(NCC)n2c(SCC(=O)Nc3ccc(C)c(C)c3)nnc2n1 | 3 | 3 | 7 | 0 | 45* | 14 | 4%
Cn1c2cc(S(C)=O)sc2c2cnn(Cc3ccccc3F)c(=O)c21 (configuration not stated) | -14 | -4 | 1 | -1 | 1 | nt | nt
CCc1nc(Nc2ccc(F)c(Cl)c2)c2c3c(sc2n1)CCCC3 | 27 | 9 | 0 | 0 | 3 | nt | nt
COc1cc2c(cc1OC)C(COc1ccc3c(C)cc(=O)oc3c1)N(C(=O)Cc1ccccc1)CC2 (configuration not stated) | -18 | 1 | 0 | 0 | -3 | nt | nt
Cn1cc(CN2CCCC(C(=O)Nc3cccc(-c4cc5ccccc5[nH]4)c3)C2)cn1 (configuration not stated) | -19 | -9 | 12 | 1 | 3 | nt | nt
O=C(O)CN1C(=O)/C(=C/c2ccc(N3CCCCC3)o2)SC1=S | -14 | 8 | 7 | 0 | -2 | nt | nt
O=[N+]([O-])c1ccccc1CNc1ccc(F)c(Cl)c1 | -1 | 7 | -2 | -1 | 2 | nt | nt
Cc1ccc2nc(CN3CCN(S(=O)(=O)c4ccccc4)CC3)oc2c1 | 7 | 0 | -2 | 1 | 23 | nt | nt
CCN(CC)c1ccc(/C=C2\SC(N)=NC2=O)cc1 | 8 | 0 | 60* | 29 | 27 | 1 | ?
COc1ccc(NC(=O)CN2C(=O)CCn3nc(-c4cccn4C)cc32)cc1Cl | 8 | 4 | -1 | 0 | -2 | nt | nt
CC(=Nc1cccc(O)c1)c1sc2ccccc2c1O | -28 | -7 | 68* | 29 | 14 | -2 | ?
O=C(N/N=C/c1c(O)ccc2ccccc12)c1ccc(Br)o1 | -2 | 23 | 97* | 51* | 4 | 1 | 18µM*
NC(=O)CSc1nnc(SCc2ccc(F)cc2)s1 | nt | -4 | 1 | 31* | 0 | -1 | 2%
O=C1NC(Cc2c[nH]c3ccccc23)C(=O)N1Cc1cccc2ccccc12 (configuration not stated) | 4 | -1 | 1 | 0 | 56* | -4 | 1%
Nc1nc(SCC(=O)N2CCOCC2)[nH]c(=O)c1-c1ccccc1 | 7 | -1 | 3 | 1 | 65* | 7 | 0%
O=C(CSc1ccc(-c2ccc(F)cc2)nn1)N1CCOCC1 | 0 | 4 | 6 | 0 | 50* | -5 | 1%
Cc1ccc(OCC(=O)Nc2cc(C)on2)c([N+](=O)[O-])n1 | 4 | 5 | 1 | 1 | -5 | nt | nt
CCc1ccccc1NC(=O)N1CCC(CN2CCc3ccccc3C2)CC1 | -4 | 3 | 5 | 0 | 2 | nt | nt
Cc1cccc(N2CCN(C(=O)COc3cc4oc(=O)cc(C)c4cc3Cl)CC2)c1C | 8 | 10 | 0 | 0 | 70* | 0 | 0%
CC1CCCCN1CCNC(=O)CN1C(=O)COc2ccccc21 (configuration not stated) | 2 | -1 | 2 | 0 | 51* | 5 | 1%
Cc1ccnc(NC(=O)C2CCN(S(=O)(=O)c3ccc(Cl)c(C(F)(F)F)c3)CC2)c1 | 0 | -4 | 1 | 0 | -12 | nt | nt
Cc1cc(C)c(OCC(=O)Nc2ccc(S(=O)(=O)N3CCOCC3)cc2)c(C)c1 | -2 | -2 | 28 | 1 | 41* | -9 | 1%
C#CCN(C)CC/C=C1\c2ccccc2CSc2ccccc21 | -2 | -23 | 3 | 74* | -3 | -6 | 1%
Cc1ccc(C(=O)NCc2nnc(SCC(=O)NC(C)c3ccccc3)n2C)cc1 (configuration not stated) | 1 | -1 | 2 | -1 | 43* | 7 | -1%
CCC(C)NC(=O)C1CCC(CNS(=O)(=O)c2ccc3c(c2)CC(C)N3C(=O)C2CC2)CC1 (configuration not stated) | 2 | -2 | 5 | 0 | 2 | nt | nt
SMILES | D1 antag | D1 potentiator | D1 ag | TRHR agonist-1 | TRHR enhancer-1 | TRHR enhancer-2 | TRHR agonist-2
Cc1ccc(N2CCN(C(=O)c3cn(C)c4ccc(S(=O)(=O)N(C)C5CCCCC5)cc4c3=O)CC2C)cc1 (configuration not stated) | 5 | 2 | -2 | -1 | 0 | nt | nt
CC(NS(C)(=O)=O)C(c1cccs1)N1CCN(c2ccccc2)CC1 (configuration not stated) | 23 | 4 | 1 | 1 | 59* | -3 | 2%
C=C(C)c1cccc(C(C)(C)NC(=O)Nc2cc(C)ccn2)c1 | -2 | -1 | 5 | 0 | 46* | -12 | -1%
O=C(NCCCN=C1NS(=O)(=O)c2ccccc21)c1ccc(F)cc1 | -2 | -3 | 13 | 1 | 58* | 2 | 5%
Cn1c(SCc2ccc(F)cc2)nc2ccc(C(=O)NCc3cccc(Cl)c3)cc21 | -9 | -6 | 11 | 2 | 6 | nt | nt
COc1cccc(C(c2sc3nc(-c4ccco4)nn3c2O)N2CCC(C)CC2)c1 (configuration not stated) | nt | -2 | -1 | 0 | -3 | nt | nt
CCOC(=O)c1cnc(N2CCN(c3ccc(C)cc3C)CC2)c2ccccc12 | 11 | -2 | 1 | 0 | 6 | nt | nt
C(=C\c1ccc2ccccc2n1)/c1ccccc1 | 42 | 5 | 3 | 1 | -4 | nt | nt
COc1cc(O)c(C(CC(=O)N2CCCC2)c2cc(OC)c(OC)c(OC)c2)c(OC)c1 (configuration not stated) | 2 | -9 | 0 | -1 | 49* | -3 | 7%
Nn1c(N2CCCCC2)nc2ccccc21 | 22 | 9 | 2 | 0 | 71* | -1 | 4%
COc1cc2[nH]c(C(=O)N3CCc4ccccc4C3)cc2c(OC)c1OC | 1 | -3 | 1 | 0 | 9 | nt | nt
Cc1nn(C(C)(C)C)c(OC(=O)c2cccc(F)c2)c1Sc1ccccc1 | -1 | 2 | 5 | 0 | 0 | nt | nt
CC(C)c1ccc(NC(=O)Cn2nnc(C(=O)NCc3ccc(Cl)cc3)c2N)cc1 | 1 | 3 | 0 | 0 | 15 | nt | nt
CCCN1C2CCCC1CC(NC(=O)c1ccc(C(C)(C)C)cc1)C2 (configuration not stated) | 10 | 4 | 8 | 0 | 8 | nt | nt
CCN(CC)C(=O)c1sc2nc(-c3cccs3)cc(-c3ccc(Cl)cc3)c2c1N | -21 | 12 | 55* | 28 | 0 | -2 | 18µM*
COc1ccc(Cn2nnnc2CN(CCCN2CCOCC2)Cc2cc3cc(OC)ccc3[nH]c2=O)cc1 | 1 | -3 | 3 | 0 | 43* | 8 | -1%
CSCCCNC(=S)Nc1ccc(N2CCOCC2)cc1 | 19 | -1 | 4 | 0 | 43* | -3 | 1%
O=C(Oc1ccc(-c2nnco2)cc1)c1ccc(Br)o1 | 9 | -3 | 8 | -1 | -2 | nt | nt

Source: PubChem BioAssay (National Center for Advancing Translational Sciences (NCATS))
